The text below walks through data of PubChem BioAssay (NCI).

Compounds without any hit were thinned out: in the full panel of roughly 83,000, 20% have a hit.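 Interpretation: 100, growth as untreated; towards 0, rising growth inhibition; 0, no net growth; 0 to -100, cell death. Compounds scoring below 10 were considered active.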 Values without a mark were called inactive. The source made the active and inactive calls.

Among the test systems are NCI-H226 lung; NCI-H322M lung; HOP-62 NSCLC; NCI-H460 lung; HOP-92 NSCLC; NCI-H522 lung; A549/ATCC NSCLC; 786-0 renal; COLO 205 colon; DU-145 prostate; K-562 leukemia; MALME-3M melanoma; MDA-MB-231 breast; RXF 393 renal; SF-268 CNS; SF-295 CNS; SF-539 CNS; UACC-257 melanoma; M14 melanoma.
Common to all, as to assay: NCI-60 one-dose screen, 48 h (100 = growth as untreated, 0 = no growth, -100 = all killed)
Conditions in all cases: 10 µM unless noted

Turning to `CC1(C)CC[C@]2(C(=O)O)CC[C@]3(C)C(=CCC4[C@@]5(C)C[C@@H](O)[C@@H]6OC(c7cccc(Br)c7)OC[C@@]6(C)C5CC[C@]43C)C2C1` (some centres not stated), the growth with NCI-H226 lung was 46.4%; in the experiment on NCI-H322M lung, 38.7%; in the experiment on HOP-62 NSCLC, 47.6%; in the experiment with NCI-H460 lung, 20.2%; in the experiment on HOP-92 NSCLC, 25.2%; in the experiment on NCI-H522 lung it was 16.3%. The growth was 23% with A549/ATCC NSCLC; 52.7% in the experiment with 786-0 renal; -31.4% (active) in the experiment on COLO 205 colon; 32.5% in the experiment on DU-145 prostate; 16% with K-562 leukemia; 73.9% with MALME-3M melanoma. The growth in the experiment with MDA-MB-231 breast was 71.2%; with RXF 393 renal, 71.3%; in the experiment on SF-268 CNS it was 47.5%; with SF-295 CNS, 33%; with SF-539 CNS, 54.6%; with UACC-257 melanoma, 53.1%. Besides, the growth in the experiment on M14 melanoma is 53.2%.

For `COc1cc2nc(SCc3ccccc3)n(-c3ccc(Cl)cc3)c(=O)c2cc1OC`, the growth was -27.3% (active) in the experiment on NCI-H226 lung; 3.77% (active) in the experiment with NCI-H322M lung; -69.2% (active) with HOP-62 NSCLC; -47.6% (active) in the experiment on NCI-H460 lung; -30.2% (active) in the experiment with HOP-92 NSCLC; -0.701% (active) in the experiment with NCI-H522 lung. Besides, the growth in the experiment on A549/ATCC NSCLC is -50.6% (active); in the experiment with 786-0 renal, -57.2% (active); with COLO 205 colon it was 3.25% (active); with DU-145 prostate, -10% (active); with K-562 leukemia, 2.35% (active); with MALME-3M melanoma, -40.8% (active). Further, the growth in the experiment on MDA-MB-231 breast is -6.51% (active); in the experiment with RXF 393 renal, -38.8% (active); with SF-268 CNS it was -12.9% (active); with SF-295 CNS, -59.9% (active); with SF-539 CNS it was -83.6% (active); in the experiment on UACC-257 melanoma, 38.3%. The growth in the experiment on M14 melanoma was 20.1%.

For the compound `COC(=O)/C=C/c1cccc2c1C(=O)NC(C)(c1cc3ccccc3oc1=O)N2` (configuration not stated), the growth is 63.1% with NCI-H226 lung; 93.7% in the experiment on NCI-H322M lung; 72.4% in the experiment with HOP-62 NSCLC; 44.5% in the experiment with NCI-H460 lung; 50.7% with HOP-92 NSCLC; 62% in the experiment with NCI-H522 lung. For the same compound, the growth with A549/ATCC NSCLC is 67.9%; in the experiment on 786-0 renal it was 58.9%; in the experiment on COLO 205 colon, 63.1%; in the experiment on DU-145 prostate, 62.7%; in the experiment with K-562 leukemia, 56.6%; in the experiment with MALME-3M melanoma, 58.7%. Also, the growth in the experiment on MDA-MB-231 breast is 76.3%; in the experiment on RXF 393 renal, 58.9%; in the experiment on SF-268 CNS it was 82.3%; with SF-295 CNS, 84.9%; in the experiment on SF-539 CNS it was 73.2%; in the experiment with UACC-257 melanoma, 77.7%. For the same compound, the growth with M14 melanoma was 41.7%.

Turning to `CCN(CC)c1ccc(/C=N/Nc2nc(-c3ccc(C)cc3)cs2)c(O)c1`, the growth with NCI-H226 lung was 63.7%; with NCI-H322M lung, 98.1%; in the experiment with HOP-62 NSCLC, 109%; in the experiment on NCI-H460 lung, 111%; with HOP-92 NSCLC it was 108%; in the experiment on NCI-H522 lung it was 65.2%. The growth in the experiment with A549/ATCC NSCLC is 92.2%; in the experiment on 786-0 renal it was 96.2%; in the experiment with COLO 205 colon, 110%; in the experiment on DU-145 prostate, 97.6%; in the experiment on K-562 leukemia, 62.1%; in the experiment with MALME-3M melanoma it was 105%. Moreover, the growth in the experiment with MDA-MB-231 breast is 99.6%; in the experiment on RXF 393 renal, 87.1%; in the experiment with SF-268 CNS, 105%; with SF-295 CNS, 93.6%; in the experiment on SF-539 CNS it was 106%; in the experiment with UACC-257 melanoma, 95.2%. Also, the growth with M14 melanoma was 99.7%.

Take `COc1ccc2oc(=O)c(C3(C)NC(=O)c4c(/C=C/C(=O)OC(C)(C)C)cccc4N3)cc2c1` (configuration not stated): the growth in the experiment with NCI-H226 lung was 44.7%; in the experiment on NCI-H322M lung, 66.9%; in the experiment on HOP-62 NSCLC it was 61%; in the experiment on NCI-H460 lung it was 47.2%; in the experiment with HOP-92 NSCLC it was 32.9%; in the experiment with NCI-H522 lung, 27.8%. The growth in the experiment on A549/ATCC NSCLC was 27.3%; with 786-0 renal, 66.7%; in the experiment on COLO 205 colon, 44.9%; in the experiment with DU-145 prostate, 69.5%; in the experiment on K-562 leukemia, 25.5%; in the experiment on MALME-3M melanoma, 40.5%. The growth is 49.1% with MDA-MB-231 breast; 40.3% in the experiment with RXF 393 renal; 58.1% with SF-268 CNS; 39.3% in the experiment on SF-295 CNS; 67.6% with SF-539 CNS; 32.6% in the experiment on UACC-257 melanoma. Moreover, in the experiment on M14 melanoma, the growth is 48.7%.

Regarding `C#C[C@]1(O)CC[C@H]2[C@@H]3CC=C4c5sc(-c6ccc([N+](=O)[O-])cc6)nc5CC[C@]4(C)[C@H]3CC[C@@]21C`, the growth was 71.6% with NCI-H226 lung; 25.5% with NCI-H322M lung; 23.5% in the experiment on HOP-62 NSCLC; -47.9% (active) in the experiment on NCI-H460 lung; 42.9% in the experiment with HOP-92 NSCLC; -5.59% (active) with NCI-H522 lung. Also, the growth in the experiment with A549/ATCC NSCLC is 29.6%; in the experiment on 786-0 renal it was 18.3%; in the experiment with COLO 205 colon, -70% (active); in the experiment with DU-145 prostate, 6.96% (active); with K-562 leukemia it was 5.27% (active); in the experiment on MALME-3M melanoma it was -28.9% (active). The growth in the experiment with MDA-MB-231 breast was -23.5% (active); with RXF 393 renal, -21.7% (active); with SF-268 CNS it was 44.5%; with SF-295 CNS, -41.3% (active); in the experiment with SF-539 CNS it was -49% (active); in the experiment with UACC-257 melanoma it was 32.7%. Further, in the experiment with M14 melanoma, the growth was -53.7% (active).

On to `COc1ccc(/C=N/NC(=O)Cn2nc(Cc3ccc(OC)cc3)c3onc(C)c3c2=O)cc1`, for which the growth with NCI-H226 lung is 49.6%; in the experiment with HOP-62 NSCLC it was 42.8%; with NCI-H460 lung, 30.5%; with HOP-92 NSCLC, -20% (active); in the experiment with NCI-H522 lung it was 58.1%; with A549/ATCC NSCLC it was 45.2%. The growth is -55.5% (active) in the experiment with 786-0 renal; 55.7% with COLO 205 colon; 64% with DU-145 prostate; 53.9% in the experiment with K-562 leukemia; 50.8% in the experiment with MALME-3M melanoma; 57.8% in the experiment with MDA-MB-231 breast. Moreover, the growth is 2.21% (active) with RXF 393 renal; 65.4% in the experiment on SF-268 CNS; 48.2% with SF-295 CNS; 47.6% with SF-539 CNS; 77% with UACC-257 melanoma; 63.9% in the experiment on M14 melanoma.
